Reference: PubChem BioAssay
Where “and” joins values, the source holds several entries; their conditions need not be identical. Equal entries are not always repeated. Calls of active or inactive are those of the source.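 Rule for the calls, unless noted: active = compounds whose cell count with miR-34 switched on is under 0.7 times the count with it off; inactive = the rest.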

Test: viability loss with induced miR-34 in A549 – imaging, A549 dox-inducible miR-34, nuclei and caspase counts, primary screen (AID 1347080); note: test concentration not given here
Conditions: A549 miR-34 inducible, Hoechst nuclei count, 48 h; stronger effect = lower value

Which fold change does the source give for `CC1OC1P(=O)(O)O` (stereo unspecified) here?
The fold change was 1.08 (inactive) and 0.849 (inactive).

For `C[N+]1(C)C2CC(OC(=O)[C@@H](CO)c3ccccc3)CC1C1OC12` (stereo partly specified), which fold change is on record?
The fold change was 0.839 (inactive).

For `CC(N)C(=O)OC(C)(C)Cc1ccc(Cl)cc1` (stereo unspecified), which fold change is on record?
Its fold change is 1.02 (inactive).

With `CCCCCCCCCCCCCC(=O)O[C@@H]1[C@@H](C)[C@@]2(O)[C@@H](C=C(CO)C[C@]3(O)C(=O)C(C)=C[C@@H]23)[C@@H]2C(C)(C)[C@]12OC(C)=O` as the compound, how does the fold change read?
Its fold change is 0.96 (inactive).

For `CC[C@@]1(C2O[C@@H](C3O[C@@](O)(CC)[C@H](C)C[C@@H]3C)C[C@@H]2C)CC[C@H]([C@]2(C)CCC3(C[C@H](O)[C@@H](C)[C@@H]([C@H](C)[C@@H](OC)[C@H](C)C(=O)O)O3)O2)O1` (stereo partly specified), which fold change is on record?
Its fold change is 1.04 (inactive).

Same assay, conditions: A549 miR-34 inducible, Hoechst nuclei count, 48 h; measured here: relative caspase fold change +Dox/-Dox

For `CC1OC1P(=O)(O)O` (stereo unspecified), which fold change is on record?
The fold change was 1.1 and 5.83.

With `N[C@@H](CC(=O)N1CCn2c(nnc2C(F)(F)F)C1)Cc1cc(F)c(F)cc1F` as the compound, how does the fold change read?
The fold change was 5.09.

For `C[N+]1(C)C2CC(OC(=O)[C@@H](CO)c3ccccc3)CC1C1OC12` (stereo partly specified), which fold change is on record?
The fold change was 1.06.

For `CC(N)C(=O)OC(C)(C)Cc1ccc(Cl)cc1` (stereo unspecified), which fold change is on record?
The fold change was 1.79.

Which fold change does the source give for `CCCCCCCCCCCCCC(=O)O[C@@H]1[C@@H](C)[C@@]2(O)[C@@H](C=C(CO)C[C@]3(O)C(=O)C(C)=C[C@@H]23)[C@@H]2C(C)(C)[C@]12OC(C)=O` here?
Its fold change is 1.01.

With `CC[C@@]1(C2O[C@@H](C3O[C@@](O)(CC)[C@H](C)C[C@@H]3C)C[C@@H]2C)CC[C@H]([C@]2(C)CCC3(C[C@H](O)[C@@H](C)[C@@H]([C@H](C)[C@@H](OC)[C@H](C)C(=O)O)O3)O2)O1` (stereo partly specified) as the compound, how does the fold change read?
The fold change was 1.48.

Same assay, conditions: A549 miR-34 inducible, Hoechst nuclei count, 48 h; measured here: total cells with miR-34 induction; stronger effect = lower value

For `CC1OC1P(=O)(O)O` (stereo unspecified), which cell count is on record?
The cell count was 10700 and 11000.

With `N[C@@H](CC(=O)N1CCn2c(nnc2C(F)(F)F)C1)Cc1cc(F)c(F)cc1F` as the compound, how does the cell count read?
Its cell count is 11900.

With `C[N+]1(C)C2CC(OC(=O)[C@@H](CO)c3ccccc3)CC1C1OC12` (stereo partly specified) as the compound, how does the cell count read?
Its cell count is 10100.

With `CC(N)C(=O)OC(C)(C)Cc1ccc(Cl)cc1` (stereo unspecified) as the compound, how does the cell count read?
The cell count was 10500.

With `CCCCCCCCCCCCCC(=O)O[C@@H]1[C@@H](C)[C@@]2(O)[C@@H](C=C(CO)C[C@]3(O)C(=O)C(C)=C[C@@H]23)[C@@H]2C(C)(C)[C@]12OC(C)=O` as the compound, how does the cell count read?
The cell count was 240.

Which cell count does the source give for `CC[C@@]1(C2O[C@@H](C3O[C@@](O)(CC)[C@H](C)C[C@@H]3C)C[C@@H]2C)CC[C@H]([C@]2(C)CCC3(C[C@H](O)[C@@H](C)[C@@H]([C@H](C)[C@@H](OC)[C@H](C)C(=O)O)O3)O2)O1` (stereo partly specified) here?
The cell count was 3480.

Same assay, conditions: A549 miR-34 inducible, Hoechst nuclei count, 48 h; measured here: total cells without miR-34 induction

With `CC1OC1P(=O)(O)O` (stereo unspecified) as the compound, how does the cell count read?
Its cell count is 9890 and 12900.

With `N[C@@H](CC(=O)N1CCn2c(nnc2C(F)(F)F)C1)Cc1cc(F)c(F)cc1F` as the compound, how does the cell count read?
The cell count was 13100.

For `C[N+]1(C)C2CC(OC(=O)[C@@H](CO)c3ccccc3)CC1C1OC12` (stereo partly specified), which cell count is on record?
Its cell count is 12100.

Which cell count does the source give for `CC(N)C(=O)OC(C)(C)Cc1ccc(Cl)cc1` (stereo unspecified) here?
The cell count was 10300.

Which cell count does the source give for `CCCCCCCCCCCCCC(=O)O[C@@H]1[C@@H](C)[C@@]2(O)[C@@H](C=C(CO)C[C@]3(O)C(=O)C(C)=C[C@@H]23)[C@@H]2C(C)(C)[C@]12OC(C)=O` here?
Its cell count is 250.

With `CC[C@@]1(C2O[C@@H](C3O[C@@](O)(CC)[C@H](C)C[C@@H]3C)C[C@@H]2C)CC[C@H]([C@]2(C)CCC3(C[C@H](O)[C@@H](C)[C@@H]([C@H](C)[C@@H](OC)[C@H](C)C(=O)O)O3)O2)O1` (stereo partly specified) as the compound, how does the cell count read?
The cell count was 3340.

Test: galactose survival enhancers in mitochondrial complex I cybrids – cell-based, galactose medium, ATP luminescence, primary screen (AID 1645843;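 active = z-score of at least 1.8 in each of two replicates, scored against plate mean and spread of sample wells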;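 note: positive z means more ATP and so rescue of galactose-driven cybrid death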)
Conditions: complex I mutant cybrid cells, 72 h, stronger effect = higher value

For `CC1OC1P(=O)(O)O` (stereo unspecified), which z-score is on record?
Its z-score is 0.665 (inactive).

For `CC(N)C(=O)OC(C)(C)Cc1ccc(Cl)cc1` (stereo unspecified), which z-score is on record?
The z-score was -0.85 (inactive).

With `CCn1cc(C(=O)O)c(=O)c2ccc(C)nc21` as the compound, how does the z-score read?
The z-score was 0.725 (inactive) and 0.425 (inactive).
